In all, about 5,500 compounds went through this assay and about 2,000 (36%) were called active. Not shown: some 18% with an inconclusive outcome. No stated cut-off is given here; in the data, active means normalized growth mostly below about 0.91 (no sharp cut-off); inconclusive means no clear call, values can overlap the other calls; inactive means mostly above about 0.92. The list shows a part of the results.
Assay: chemical genetic growth profiling, strain panel (AID 1159580);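 further: tested at 20 µM; growth read once vehicle control cultures reached saturation at 30 °C; 1 = growth at the plate median or of vehicle wells; lower values mean less growth of the strain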
Details: growth OD

Measured: normalized growth

CC(=O)CCCCn1c(=O)c2c(ncn2C)n(C)c1=O
inactive: S. cerevisiae deletion strains, locus YJR066W, strain TOR1, hits give low values 0.958 | S. cerevisiae deletion strains, locus YJR075W, strain HOC1, hits give low values 1.01 | S. cerevisiae deletion strains, locus YKL009W, strain mrt4, hits give low values 0.994 | S. cerevisiae deletion strains, locus YKL068W, hits give low values 0.997 | S. cerevisiae deletion strains, locus YKL085W, strain MDH1 (second series), hits give low values 1 | S. cerevisiae deletion strains, locus YKL085W, strain MDH1, hits give low values 1 | S. cerevisiae deletion strains, locus YKL160W, strain elf1, hits give low values 1.02 | S. cerevisiae deletion strains, locus YKL190W, strain CNB1, hits give low values 1.02 | S. cerevisiae deletion strains, locus YKR001C, strain vps1, hits give low values 1.02 | S. cerevisiae deletion strains, locus YKR026C, strain gcn3, hits give low values 1.01 | S. cerevisiae deletion strains, locus YKR091W, strain srl3, hits give low values 1.01 | S. cerevisiae deletion strains, locus YLL001W, strain dnm1, hits give low values 1.01 | S. cerevisiae deletion strains, locus YLL026W, hits give low values 1.01 | S. cerevisiae deletion strains, locus YLL041C, strain sdh2, hits give low values 1.01 | S. cerevisiae deletion strains, locus YLR027C, strain aat2, hits give low values 1 | S. cerevisiae deletion strains, locus YLR039C, strain RIC1, hits give low values 1.03 | S. cerevisiae deletion strains, locus YLR058C, strain SHM2, hits give low values 1.02 | S. cerevisiae deletion strains, locus YLR102C, strain apc9, hits give low values 0.997 | S. cerevisiae deletion strains, locus YLR113W, strain HOG1, hits give low values 1 | S. cerevisiae deletion strains, locus YLR221C, strain rsa3, hits give low values 1.02 | S. cerevisiae deletion strains, locus YLR258W, strain gsy2, hits give low values 1.01 | S. cerevisiae deletion strains, locus YLR262C, strain YPT6 (second series), hits give low values 1.01 | S. cerevisiae deletion strains, locus YLR262C, strain YPT6, hits give low values 1.09 | S. cerevisiae deletion strains, locus YLR268W, strain sec22, hits give low values 1.01 | S. cerevisiae deletion strains, locus YLR320W, strain mms22, hits give low values 1.03 | S. cerevisiae deletion strains, locus YLR330W, strain CHS5, hits give low values 1.01 | S. cerevisiae deletion strains, locus YLR342W, strain FKS1 (second series), hits give low values 0.979 | S. cerevisiae deletion strains, locus YLR342W, strain FKS1, hits give low values 1.01 | S. cerevisiae deletion strains, locus YLR357W, strain rsc2, hits give low values 1.07 | S. cerevisiae deletion strains, locus YLR370C, strain arc18, hits give low values 1.02 | S. cerevisiae deletion strains, locus YLR371W, strain rom2, hits give low values 0.993 | S. cerevisiae deletion strains, locus YLR384C, strain iki3, hits give low values 1.02 | S. cerevisiae deletion strains, locus YLR418C, strain cdc73, hits give low values 0.982 | S. cerevisiae deletion strains, locus YML016C, strain PPZ1, hits give low values 1.02 | S. cerevisiae deletion strains, locus YML032C, strain rad52, hits give low values 0.997 | S. cerevisiae deletion strains, locus YML120C, strain ndi1, hits give low values 1.02 | S. cerevisiae deletion strains, locus YML124C, strain tub3, hits give low values 0.996 | S. cerevisiae deletion strains, locus YMR058W, strain fet3, hits give low values 1.02 | S. cerevisiae deletion strains, locus YMR078C, strain ctf18, hits give low values 0.996 | S. cerevisiae deletion strains, locus YMR125W, strain sto1, hits give low values 1.02 | S. cerevisiae deletion strains, locus YMR129W, hits give low values 1.01 | S. cerevisiae deletion strains, locus YMR205C, strain PFK2, hits give low values 1.04 | S. cerevisiae deletion strains, locus YMR223W, strain ubp8, hits give low values 0.975 | S. cerevisiae deletion strains, locus YMR231W, strain pep5, hits give low values 1.02 | S. cerevisiae deletion strains, locus YMR307W, strain GAS1, hits give low values 0.995 | S. cerevisiae deletion strains, locus YNL067W, strain RPL9B, hits give low values 1.04 | S. cerevisiae deletion strains, locus YNL071W, strain lat1, hits give low values 1.01 | S. cerevisiae deletion strains, locus YNL128W, strain TEP1, hits give low values 0.998 | S. cerevisiae deletion strains, locus YNL175C, strain NOP13, hits give low values 1.02 | S. cerevisiae deletion strains, locus YNL183C, strain NPR1, hits give low values 0.924 | S. cerevisiae deletion strains, locus YNL197C, strain WHI3, hits give low values 1.01 | S. cerevisiae deletion strains, locus YNL209W, strain ssb2, hits give low values 1.01 | S. cerevisiae deletion strains, locus YNL224C, strain SQS1, hits give low values 1 | S. cerevisiae deletion strains, locus YNL233W, strain BNI4, hits give low values 1.02 | S. cerevisiae deletion strains, locus YNL248C, strain rpa49, hits give low values 1.01 | S. cerevisiae deletion strains, locus YNL250W, strain rad50, hits give low values 1.02 | S. cerevisiae deletion strains, locus YNL271C, strain bni1, hits give low values 1 | S. cerevisiae deletion strains, locus YNL298W, strain CLA4, hits give low values 1 | S. cerevisiae deletion strains, locus YNL307C, strain MCK1, hits give low values 0.99 | S. cerevisiae deletion strains, locus YNL322C, strain KRE1 (second series), hits give low values 1.02 | S. cerevisiae deletion strains, locus YNL322C, strain KRE1, hits give low values 1.01 | S. cerevisiae deletion strains, locus YNR049C, strain mso1, hits give low values 1.01 | S. cerevisiae deletion strains, locus YNR052C, strain pop2, hits give low values 1.01 | S. cerevisiae deletion strains, locus YOL006C, strain TOP1, hits give low values 1.08 | S. cerevisiae deletion strains, locus YOL012C, strain htz1 1.51 | S. cerevisiae deletion strains, locus YOL147C, strain pex11, hits give low values 1 | S. cerevisiae deletion strains, locus YOR001W, strain rrp6, hits give low values 1.04 | S. cerevisiae deletion strains, locus YOR061W, strain CKA2, hits give low values 1.02 | S. cerevisiae deletion strains, locus YOR069W, strain VPS5, hits give low values 1.01 | S. cerevisiae deletion strains, locus YOR070C, strain gyp1, hits give low values 1.01 | S. cerevisiae deletion strains, locus YOR080W, strain dia2, hits give low values 1.02 | S. cerevisiae deletion strains, locus YOR083W, strain WHI5 (second series), hits give low values 1.05 | S. cerevisiae deletion strains, locus YOR083W, strain WHI5, hits give low values 1 | S. cerevisiae deletion strains, locus YOR106W, strain vam3, hits give low values 1.02 | S. cerevisiae deletion strains, locus YOR136W, strain idh2, hits give low values 0.996 | S. cerevisiae deletion strains, locus YOR144C, strain elg1, hits give low values 0.99 | S. cerevisiae deletion strains, locus YOR184W, strain ser1, hits give low values 0.999 | S. cerevisiae deletion strains, locus YOR231W, strain MKK1, hits give low values 0.977 | S. cerevisiae deletion strains, locus YOR265W, strain rbl2, hits give low values 1.01 | S. cerevisiae deletion strains, locus YOR270C, strain vph1, hits give low values 1.04 | S. cerevisiae deletion strains, locus YOR290C, strain snf2, hits give low values 1 | S. cerevisiae deletion strains, locus YOR316C, strain cot1, hits give low values 0.999 | S. cerevisiae deletion strains, locus YPL051W, strain arl3, hits give low values 1.01 | S. cerevisiae deletion strains, locus YPL055C, strain LGE1, hits give low values 1.04 | S. cerevisiae deletion strains, locus YPL078C, strain atp4, hits give low values 1.01 | S. cerevisiae deletion strains, locus YPL106C, strain sse1, hits give low values 1.03 | S. cerevisiae deletion strains, locus YPL240C, strain hsp82, hits give low values 1.01 | S. cerevisiae deletion strains, locus YPL241C, strain CIN2, hits give low values 1.01 | S. cerevisiae deletion strains, locus YPL256C, strain CLN2, hits give low values 0.958 | S. cerevisiae deletion strains, locus YPR119W, strain clb2, hits give low values 0.993 | S. cerevisiae deletion strains, locus YPR141C, strain kar3, hits give low values 0.991 | S. cerevisiae deletion strains, locus YPR163C, strain tif3, hits give low values 1 | S. cerevisiae deletion strains, locus YPR167C, strain met16, hits give low values 0.997 | S. cerevisiae deletion strains, strain wtn01, hits give low values 1 | S. cerevisiae strains, strain wild type, hits give low values 1.02

Source: PubChem BioAssay AID1159580 (chemical genetic matrix, 2015)
